Assay outcomes: PubChem, Broad Institute
The list is not random: actives were taken first. Their share in the collection is about 3.1%.
ERAP1 inh – inhibitors of human ERAP1 aminopeptidase | Q9NZ08 | recombinant ERAP1, Leu-AMC fluorescence, 60 min | inhibition, % at 10.7 µM | actives 0.15% (n = 340,000) | AID 652197;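 active = mean replicate inhibition of at least 30%, or all replicates individually reaching that 30% level; inactive = mean below 30% and not every replicate reaching it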;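 note: 0% = neutral control wells and 100% = L-leucinethiol positive control wells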
Casp6 inh – blocks human caspase-6 cleavage activity. purified caspase-6, Z-VEID-R110 cleavage fluorescence. inhibition, % at 12.5 µM. actives 0.53% (n = 350,000). AID 686996;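 active = mean inhibition across replicates at least about 35%, with every replicate also reaching that limit, limit read from the data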;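 note: 0% = median of neutral control wells and 100% = no fluorescence left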
FGF22 binding – shifts melting point of recombinant human FGF22; actives 1.5% (n = 340,000); activity (Tm shift, normalised), % at 9.99 µM; recombinant FGF22 thermal shift, SYPRO orange fluorescence; percent of sucrose octasulfate shift, DMSO zero;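 active = mean Tm shift, scaled 0 neutral to 100 positive control, at about 1.3% or above, every replicate too, limit read from the data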
Target sequence (Q9HCT0 whole entry, looked up): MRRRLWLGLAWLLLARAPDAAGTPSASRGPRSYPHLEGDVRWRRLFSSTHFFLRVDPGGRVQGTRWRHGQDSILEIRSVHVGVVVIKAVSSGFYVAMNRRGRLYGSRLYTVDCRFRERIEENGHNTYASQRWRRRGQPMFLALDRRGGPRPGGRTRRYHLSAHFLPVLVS
SIRT5 inh – sirtuin-5 (human) deacylase inhibition; Q9NXA8; Purified SirT5, succinyl-peptide AMC, trypsin-coupled fluorescence; inhibition, % at 15 µM; actives 1.1% (n = 330,000); AID 652115; in the data active = inhibition above about 15%
Numbers without * were called inactive; nt = no result given; ! = a repeat was not active.

SMILES	ERAP1 inh	Casp6 inh	FGF22 binding	SIRT5 inh
CCCCCC(=O)Nc1nc(C)c(-c2csc(Nc3cc(OC)ccc3OC)n2)s1	5.2	-0.2	43.9*	-1.0
O=C(C=CC(=O)OC1CCCCC1)OC1CCCCC1	3.7	2.7	0.4	nt
COc1cccc(C2=NN(C(=O)c3ccc(C)o3)C(O)(C(F)(F)F)C2)c1 (stereo not given)	0.7	1.6	43.0*	-2.1
CO/N=C/C(c1ccc(Cl)nc1)S(=O)(=O)c1ccccc1 (stereo not given)	-3.5	1.4	0.3	20.9*
Cc1noc(C)c1S(=O)(=O)Nc1ccc2c(c1)C(=O)N([C@H](C)CO)C[C@@H](C)[C@H](CN(C)Cc1ccc(C(=O)O)cc1)OCCCC[C@@H](C)O2	-5.0	-1.6	0.7	-3.4
Cc1occc1C(=O)N/N=C/C=C/c1ccc(N(C)C)cc1	-3.0	1.8	-0.6	0.4
C[C@H](CO)N1C[C@H](C)[C@@H](CN(C)Cc2ccc(C(F)(F)F)cc2)Oc2ccc(NC(=O)C3CC3)cc2CC1=O	3.8	5.9	-0.6	8.7
CCOC(=O)CSc1cc(C)nc2ccc(OC)cc12	3.0	-6.3	43.3*	11.4
CN(C)c1nn2c(-c3ccccc3)nnc2o1	3.7	9.7	43.2*	nt
O=c1c2ccccc2ncn1-c1ccc(Cl)cc1Cl	1.6	1.5	0.1	2.0
CC(=O)Nc1ccc(NC(=O)C2CCCN2C(=O)Nc2ccccc2[N+](=O)[O-])cc1 (stereo not given)	-0.6	-0.4	0.4	20.5*
Cc1ccc(S(=O)(=O)Nc2ccc3c(c2)C(=O)N([C@@H](C)CO)C[C@H](C)[C@H](CN(C)S(=O)(=O)c2ccccc2)OCCCC[C@H](C)O3)cc1	1.2	0.2	nt	9.5
Cc1ccccc1OS(=O)(=O)c1cn(C)c(=O)n(C)c1=O	3.1	0.0	43.3*	-2.6
CCN(CC)c1ccc(N=Cc2ccc([N+](=O)[O-])o2)cc1	1.6	15.7	-0.3	15.4*
CCNS(=O)(=O)c1ccc(NC(=O)Cc2ccc(F)cc2)cc1	2.7	-2.4	0.0	-5.3
COc1ccc2c(C#N)c3ccccn3c2c1	-8.9	61.9*	-0.2	-3.0
O=C(c1cnccn1)N1CC(=O)N2[C@H](CO)[C@@H](c3ccc(C4=CCCCC4)cc3)[C@@H]2C1	-0.7	1.0	nt	28.4*
O=C(c1nc2ccccn2c1CN1CCCC(c2nc3ccccc3o2)C1)N1CCCC1 (stereo not given)	0.0	51.1*	0.4	-4.9
COc1ccc(CCNC(=O)CN(c2cc([N+](=O)[O-])ccc2OC)S(C)(=O)=O)cc1OC	1.5	0.3	43.3*	-0.7
CC=Cc1ccc2n(c1=O)C[C@@H]1[C@@H](CO)[C@H](C(=O)NCc3ccccc3F)N(CC)[C@H]21 (mixture of isomers)	-0.8	-2.3	-0.3	16.4*
Cc1ccccc1CC1(CO)CCCN(Cc2c(C)nn(C)c2Cl)C1 (stereo not given)	-2.7	1.9	44.0*	0.9
O=C(COC(=O)c1ccc(O)cc1)NC(=O)NCc1ccccc1	-1.3	-2.1	0.0	-2.7
CCOC(=O)C1CCN(S(=O)(=O)c2ccc3c(c2)CC(=O)N3C)CC1	100.7*	3.0	-0.4	-3.8
CCCC(=O)Oc1ccc(N(C(=O)CCC)S(=O)(=O)c2cccs2)cc1	5.0	3.0	43.3*	-2.3
CCc1ccccc1-n1c(SCC(=O)N2CCCC2)nc2[nH]ncc2c1=O	-1.3	0.8	43.7*	-4.4
SMILES	ERAP1 inh	Casp6 inh	FGF22 binding	SIRT5 inh
O=C(Nc1ccno1)Nc1ccc(Cl)cc1Cl	-2.2	0.4	0.2	0.9
COc1ccc(CN(C)C[C@@H]2Oc3c(NC(=O)Nc4c(C)noc4C)cccc3C(=O)N([C@H](C)CO)C[C@@H]2C)cc1	0.9	1.2	0.0	-1.0
O=C(Nc1ccc(CSc2ccccc2)cc1)c1ccccc1	9.7	1.1	0.3	15.3*
C[C@H](CO)N1C[C@H](C)[C@@H](CN(C)C(=O)C2CCCCC2)OCCCC[C@H](C)Oc2ccc(NC(=O)Nc3ccc(F)cc3)cc2C1=O	0.4	0.4	0.0	21.9*
CCC(=O)N[C@H]1CC[C@@H](CCNS(=O)(=O)c2ccc(Cl)cc2)O[C@H]1CO	-1.0	0.4	0.0	0.6
CC(C)Cc1nn2c(N)c(/C=C3\C=Nc4ccccc43)c(=O)nc2s1	2.3	2.3	1.5*	1.0
Cc1ccsc1C(=O)NNC(=O)CCN1CCN(c2ccccc2)CC1	1.2	-0.9	0.0	18.8*
CN(C)CC(=O)N1[C@H](CO)[C@@H](c2ccccc2)C12CN(C(=O)C1CCCC1)C2	0.7	0.5	nt	18.9*
